Bioassay records as filed in PubChem BioAssay.
FUS yeast rescue: qHTS for Suppressors of FUS Proteinopathy: Primary screen using FUS-linked yeast assay; actives 0.24% (n = 390,000); S. cerevisiae FUS-expressing, growth rescue, OD600, 24 h; Potency, µM (doses to about 76.6 µM), actives largely listed as activators; AID 1347120, 2019;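 note: potency is the fitted concentration of half-maximal effect; plate controls were DMSO vehicle for no effect and reference control for full effect; nearly all actives have a fitted effect of over 55% in size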
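Galactose (2%) drives FUS expression in yeast precultured in raffinose; seeding density OD 0.005. Test compounds incubated 24hr at 30C and 99% humidity before absorbance at 600 nm was measured.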
PTHR1 ag: qHTS for PTHR1 Agonists: Primary Screen; Parathyroid hormone/parathyroid hormone-related peptide receptor (Homo sapiens), Q03431; HEK293 GP2 PTHR1 cells, GloSensor cAMP luminescence, 1 h; Potency, µM (doses to about 115 µM), inactives show at the top dose activation, usual class: activators; actives 0.075% (n = 410,000); AID 743266, 2014; note: potency is the fitted concentration of half-maximal effect; nearly all actives have a fitted effect of over 55% in size
Target sequence (Q03431 whole entry, looked up): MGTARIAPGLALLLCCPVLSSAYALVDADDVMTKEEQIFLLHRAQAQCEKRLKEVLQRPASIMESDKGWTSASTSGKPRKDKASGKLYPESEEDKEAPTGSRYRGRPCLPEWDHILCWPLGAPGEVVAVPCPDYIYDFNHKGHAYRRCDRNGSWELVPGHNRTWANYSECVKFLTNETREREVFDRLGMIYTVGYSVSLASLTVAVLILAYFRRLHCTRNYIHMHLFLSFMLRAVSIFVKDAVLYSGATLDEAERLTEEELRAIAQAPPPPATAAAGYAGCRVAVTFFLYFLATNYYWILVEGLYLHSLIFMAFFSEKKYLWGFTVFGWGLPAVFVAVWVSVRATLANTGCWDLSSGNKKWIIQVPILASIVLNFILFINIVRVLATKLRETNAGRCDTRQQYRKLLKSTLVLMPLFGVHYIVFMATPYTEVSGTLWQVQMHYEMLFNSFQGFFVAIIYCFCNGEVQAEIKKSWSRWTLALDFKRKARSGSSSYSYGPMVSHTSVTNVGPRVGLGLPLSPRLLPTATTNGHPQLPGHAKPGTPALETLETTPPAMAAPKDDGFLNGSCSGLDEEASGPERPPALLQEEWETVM
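HEK-293-derived GP2 cells expressing PTHR1 and a GloSensor cAMP reporter, 3,000/well, plated overnight, given luciferin plus IBMX (each 0.5 mM as added) for 1 h at 37 °C, then compound for 1 h at 37 °C. Luminescence was read after 15 min at room temperature.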
Abeta rescue: qHTS for compounds that reverse cellular toxicity of Amyloid beta (A-beta) peptide in yeast: Primary Screen. yeast expressing A-beta42, growth rescue, OD600, 48 h; response scale: 0% DMSO, 100% iron-clioquinol control. Potency, µM (series often up to 46.1 µM), most hits filed as activators. actives 0.063% (n = 410,000). AID 1347071, 2019; note: potency is the fitted concentration of half-maximal effect; nearly all actives have a fitted effect of over 55% in size
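Growth rescue measured by 600 nm absorbance after 48 h yeast culture at 30 C with compound. Values normalized between DMSO and an equimolar ferric chloride plus clioquinol control.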
LDHA block: qHTS assay for inhibitors of human lactate dehydrogenase. actives 0.15% (n = 480,000). L-lactate dehydrogenase A chain (Homo sapiens), P00338. purified LDHA, NADH/diaphorase-resazurin fluorescence; stronger effect = lower value. activity change, % (values are at about 110 or 230 µM); in the data active = activity change below about -30%; inconclusive = mostly about -25% to -30%;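 note: plate controls were DMSO wells for no effect and wells without enzyme for full effect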
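Remaining NADH was detected by diaphorase (0.133 mg/mL) converting 37 µM resazurin to fluorescent resorufin, read at 0 and 20 minutes. The preceding 5-minute room-temperature reaction used 2 nM LDHA, 0.2 mM sodium pyruvate and 0.06 mM NADH at pH 7.4.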
aSyn yeast inh: qHTS of alpha-syn Inhibitors. Yeast expressing alpha-synuclein, growth rescue, BacTiter-Glo, 24 h. Potency, µM (top dose mostly 46.1 µM), for inactives: at the top dose growth rescue (activation), most hits filed as activators. actives 0.14% (n = 370,000). AID 652106, 2013; note: potency is the fitted concentration of half-maximal effect; % of control where 0% means no effect; nearly all actives have a fitted effect of over 65% in size
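Galactose-induced alpha-syn yeast (OD600=0.02, raffinose-pregrown) + pinned cpd, 24 hr, 30 deg C; growth by BacTiter-Glo luminescence. Growth restoration scores as activation.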
TDP-43 yeast inh: qHTS of TDP-43 Inhibitors; Potency, µM (top dose mostly 46.1 µM), for inactives: top-dose growth rescue (activation), usual class: activators; actives 1.8% (n = 410,000); TDP-43 expressing yeast growth rescue, BacTiter-Glo, 24 h; AID 652104, 2013; note: potency is the fitted concentration of half-maximal effect; % of control where 0% means no effect; nearly all actives have a fitted effect of over 50% in size
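Yeast expressing TDP-43 (pregrown in raffinose, seeded at OD600=0.02 in galactose medium) exposed to compounds 24 hr at 30 deg C. Growth read by BacTiter-Glo luminescence; rescue of toxicity appears as increased signal.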
* = called active by the depositor; i = inactive; u = inconclusive; x = not tested or not shown; [ ] = dose if it differs, or a comment. The list is not random: actives were taken first. Their share in the collection is about 1.9%. Unless noted, calls come from the whole dose curve; as a rule, active = well fitted curve in the direction sought with a large enough effect; inconclusive = small, poorly fitted or top-dose-only effect, or another doubt; inactive = no such curve, though single readings can be large; an effect the other way counts as inactive or inconclusive.

SMILES | FUS yeast rescue | PTHR1 ag | Abeta rescue | LDHA block | aSyn yeast inh | TDP-43 yeast inh
CC(=O)c1c(C)[nH]c(C(=O)C(C)OC(=O)c2ccc(C)c(O)c2)c1C (stereo not given) | x | x | x | 2 | x | x
Cc1cc(N2CCOCC2)n2ncc(-c3ccccc3Cl)c2n1 | i | -19% | i | -4 | 11% | 13µM*
Cc1nc(Nc2ccccc2F)c2oc3ccccc3c2n1 | i | 0% | i | -1 | 0% | 2.5µM*
O=C(NNC(=O)c1ccccc1F)c1ccc(-c2ccccc2Cl)o1 | i | i | i | -4 | 0% | 22µM*
COc1cc2ncc3c(-c4ccccc4)nn(-c4ccc(C)cc4)c3c2cc1OC | i | i | i | -3 | x | 7.1µM*
COc1ccc(NC(=O)C2=C(C)C(=O)OC23CCC(C)CC3)c(OC)c1 (stereo not given) | i | -33% | i | -1 | 3% | 20µM*
O=C(Nc1cccc([N+](=O)[O-])c1)N1CCCc2ccccc21 | i | i | i | -2 | -5% | 11µM*
CCN(CC(=O)NC(C)C)C(=O)c1cc(C(C)C)nc2ccccc12 | x | x | x | 6 | x | x
Cc1cc(C)c(NC(=O)CN(C)C(=O)c2cc(=O)c3ccccc3o2)c(C)c1 | x | x | x | -5 | x | x
Cc1cc(OC(=O)c2ccco2)c(Sc2ccccc2[N+](=O)[O-])c(=O)o1 | i | i | i | -106* | -6% | -1%
Cc1nn(C(=O)C2CCCN2S(=O)(=O)c2ccc(F)cc2)c(C)c1Sc1ccccc1 (stereo not given) | x | x | x | -34* | x | x
O=C(CSc1nnc(CNc2ccc(Cl)cc2)o1)Nc1nc2c(s1)CCCC2 | 35µM* | -17%[57.5 µM] | i | -1 | -5% | 19%
Nc1nccnc1C(=O)NCc1ccc(F)cc1 | x | x | x | 3 | x | x
CC1CCCCN1C(=S)NC(=O)c1cc(Br)ccc1Cl (stereo not given) | i | -28% | i | -5 | 13% | 25µM*
CC(C)Cn1c(-c2csc3ccccc23)n[nH]c1=S | x | i | i | 1 | 8% | 0%
Cc1cc2nc(-c3cccc(NC(=O)COc4ccccc4)c3)oc2cc1C | x | x | x | 0 | x | x
O=C(O)CCc1nc(-c2ccc(Cl)cc2)no1 | x | i | i | -6 | 12% | 14µM*
Cc1nc2c(C(=O)NCc3ccco3)cnn2c(C)c1Cc1ccc(F)cc1Cl | i | -36% | i | -1 | 0% | -15%
COc1ccc(NS(=O)(=O)c2ccc(C)c(C(=O)Nc3ccc4oc(C)nc4c3)c2)cc1 | x | x | x | 2 | x | x
Cc1cc(C(=O)N2CCc3ccccc32)n(-c2ccccc2)n1 | i | -8% | i | -4 | -1% | u
COC(=O)[C@@]1(Cc2ccc(OC)cc2)[C@H]2c3cc(C(=O)N4CCCC4)n(Cc4ccc(S(C)(=O)=O)cc4)c3C[C@H]2CN1C(=O)c1ccccc1 | 25µM* | i | i | -4 | 4% | 11%
O=C(Oc1cccc(NC(=O)c2ccccc2Cl)c1)c1ccc([N+](=O)[O-])cc1 | i | i | i | -5 | 15% | 13µM*
Cc1cnc(C(=O)Nc2ccc(C)c(S(=O)(=O)N3CCCCCC3)c2)cn1 | i | -17% | i | 0 | 7% | 16µM*
O=C(N/N=C/c1ccc(-c2ccc(S(=O)(=O)Nc3ncccn3)cc2)o1)c1cc2ccccc2cc1O | i | i | i | -46* | 0% | 11%
COC(=O)C(=Cc1ccccc1[N+](=O)[O-])C(=O)OC | i | -94% | i | -6 | 0% | 16µM*
SMILES | FUS yeast rescue | PTHR1 ag | Abeta rescue | LDHA block | aSyn yeast inh | TDP-43 yeast inh
CC1CCN(c2ccc3c(c2)S(=O)(=O)c2cccc(C(=O)NC[C@@H]4CCCO4)c2C3=O)CC1 | i | -34% | i | 2 | 1% | -1%
CC(NC(=S)NCc1ccc(F)cc1)C12CC3CC(CC(C3)C1)C2 (stereo not given) | i | -18% | 5.6µM* | -5 | 3% | -6%
N#Cc1ccccc1S(=O)(=O)N1CCN(C(=O)C2COc3ccccc3O2)CC1 (stereo not given) | x | i | i | -7 | 0% | 11%
Nc1c(C(=O)c2ccc(Br)s2)oc2ccccc12 | i | i | i | -9 | 0% | 13µM*
O=C1/C(=C/C=C/c2ccco2)SC(=S)N1c1ccc(O)cc1 | i | i | i | 1 | 21% | 11µM*
COc1cccc(/C=C(\C#N)c2nc3ccccc3[nH]2)c1O | x | x | x | -4 | x | x
CC1CCN(C(=O)CSc2ccc(-c3ccccc3)nn2)CC1 | i | i | i | -5 | 11% | 18µM*
O=C(CSc1ccc2c(c1)OCCO2)Nc1ccc(Cl)cn1 | i | -38%[57.5 µM] | i | -1 | 8% | 11µM*
O=C(Nc1ccc(C(F)(F)F)cc1)c1ccc(N2C(=O)CCS2(=O)=O)cc1 | x | x | x | 10 | x | x
O=C(O)c1cc(Br)ccc1NS(=O)(=O)c1cccc2nsnc12 | i | -31% | i | -47* | 5% | -24%
CC(C)CC(NC(=O)OC(C)(C)C)c1cn([C@@H](CCCCNC(=O)OC(C)(C)C)C(=O)N2CCN(C(=O)OC(C)(C)C)CC2)nn1 (stereo not given in full) | 7.9µM* | -28% | i | -11 | 0% | 1%
Cc1cccc(N2CCN(C(=O)CS(=O)(=O)Cc3nc(-c4ccccc4C)oc3C)CC2C)c1 (stereo not given) | u | -44% | i | 10 | x | 25µM*
COc1ccccc1N1CCN(CCCS(=O)(=O)c2ccc(Cl)cc2)CC1 | x | x | x | 13 | x | x
CC1=C(C)CC(C(=O)NC(C)C(C)(C)C)C(C(=O)O)C1 (stereo not given) | x | x | x | 9 | x | x
Cn1ccnc1C(NC(=O)c1nn(C)c(=O)c2ccccc12)c1ccccc1 (stereo not given) | x | x | x | -2 | x | x
